Key:
[1] = molecular target: T1, Serine/threonine-protein kinase D2 (Homo sapiens) (UniProt Q9BZL6); conditions: at 1 µM;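 further: mean value of PRKD2 inhibition, from the GSK PKIS screening panel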
T1 sequence (whole entry): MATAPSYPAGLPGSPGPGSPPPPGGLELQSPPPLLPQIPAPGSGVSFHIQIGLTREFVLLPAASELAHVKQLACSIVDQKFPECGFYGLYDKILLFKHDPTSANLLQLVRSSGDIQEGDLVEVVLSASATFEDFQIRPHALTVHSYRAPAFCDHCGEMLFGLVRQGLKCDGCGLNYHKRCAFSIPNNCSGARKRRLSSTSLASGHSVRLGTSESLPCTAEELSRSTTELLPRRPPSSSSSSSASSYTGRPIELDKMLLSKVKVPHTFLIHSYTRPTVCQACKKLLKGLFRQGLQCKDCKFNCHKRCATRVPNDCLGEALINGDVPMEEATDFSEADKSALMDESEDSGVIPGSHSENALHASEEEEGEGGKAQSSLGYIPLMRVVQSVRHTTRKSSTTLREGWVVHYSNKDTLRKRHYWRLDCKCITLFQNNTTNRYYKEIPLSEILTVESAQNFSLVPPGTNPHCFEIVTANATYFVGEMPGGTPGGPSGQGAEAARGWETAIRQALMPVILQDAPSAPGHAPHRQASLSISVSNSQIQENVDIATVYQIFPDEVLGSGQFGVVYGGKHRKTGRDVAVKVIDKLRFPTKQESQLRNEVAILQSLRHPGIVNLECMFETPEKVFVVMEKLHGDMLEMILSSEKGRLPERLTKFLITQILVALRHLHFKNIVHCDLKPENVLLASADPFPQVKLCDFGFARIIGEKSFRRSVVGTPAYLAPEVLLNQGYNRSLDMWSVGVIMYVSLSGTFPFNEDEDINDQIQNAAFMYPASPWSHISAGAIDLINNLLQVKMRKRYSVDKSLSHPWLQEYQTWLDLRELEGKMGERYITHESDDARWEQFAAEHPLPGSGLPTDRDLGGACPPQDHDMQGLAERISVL

[2] = molecular target: T2, Serine/threonine-protein kinase D3 (Homo sapiens) (UniProt O94806); conditions: at 0.1 µM
T2 sequence (whole entry): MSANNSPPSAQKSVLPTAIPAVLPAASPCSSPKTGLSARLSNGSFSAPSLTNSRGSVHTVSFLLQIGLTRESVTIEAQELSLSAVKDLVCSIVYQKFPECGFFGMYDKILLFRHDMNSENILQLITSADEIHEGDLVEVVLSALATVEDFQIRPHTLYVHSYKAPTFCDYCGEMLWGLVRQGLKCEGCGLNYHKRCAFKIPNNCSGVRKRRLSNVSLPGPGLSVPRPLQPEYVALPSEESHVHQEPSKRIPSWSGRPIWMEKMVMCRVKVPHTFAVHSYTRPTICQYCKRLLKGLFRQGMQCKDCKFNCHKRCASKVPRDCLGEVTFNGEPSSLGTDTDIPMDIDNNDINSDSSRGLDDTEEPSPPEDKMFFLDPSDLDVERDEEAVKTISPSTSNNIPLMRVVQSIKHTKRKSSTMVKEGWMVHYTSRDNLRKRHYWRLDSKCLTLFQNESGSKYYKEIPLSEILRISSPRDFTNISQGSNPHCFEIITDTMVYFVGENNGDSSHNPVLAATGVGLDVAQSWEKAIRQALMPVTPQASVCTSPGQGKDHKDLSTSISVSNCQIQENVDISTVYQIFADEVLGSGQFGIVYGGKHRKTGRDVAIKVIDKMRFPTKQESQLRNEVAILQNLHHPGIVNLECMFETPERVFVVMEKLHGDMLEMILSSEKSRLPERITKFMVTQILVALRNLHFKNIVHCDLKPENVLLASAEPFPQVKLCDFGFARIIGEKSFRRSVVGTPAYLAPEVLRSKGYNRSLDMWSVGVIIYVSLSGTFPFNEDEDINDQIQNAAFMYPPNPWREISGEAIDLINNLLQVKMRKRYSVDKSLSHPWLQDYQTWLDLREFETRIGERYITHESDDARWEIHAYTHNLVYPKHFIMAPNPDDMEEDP

[3] = molecular target: T2, Serine/threonine-protein kinase D3 (Homo sapiens); conditions: at 1 µM
[4] = molecular target: T3, cGMP-dependent protein kinase 1 (Homo sapiens) (UniProt Q13976); conditions: at 0.1 µM
T3 sequence (whole entry): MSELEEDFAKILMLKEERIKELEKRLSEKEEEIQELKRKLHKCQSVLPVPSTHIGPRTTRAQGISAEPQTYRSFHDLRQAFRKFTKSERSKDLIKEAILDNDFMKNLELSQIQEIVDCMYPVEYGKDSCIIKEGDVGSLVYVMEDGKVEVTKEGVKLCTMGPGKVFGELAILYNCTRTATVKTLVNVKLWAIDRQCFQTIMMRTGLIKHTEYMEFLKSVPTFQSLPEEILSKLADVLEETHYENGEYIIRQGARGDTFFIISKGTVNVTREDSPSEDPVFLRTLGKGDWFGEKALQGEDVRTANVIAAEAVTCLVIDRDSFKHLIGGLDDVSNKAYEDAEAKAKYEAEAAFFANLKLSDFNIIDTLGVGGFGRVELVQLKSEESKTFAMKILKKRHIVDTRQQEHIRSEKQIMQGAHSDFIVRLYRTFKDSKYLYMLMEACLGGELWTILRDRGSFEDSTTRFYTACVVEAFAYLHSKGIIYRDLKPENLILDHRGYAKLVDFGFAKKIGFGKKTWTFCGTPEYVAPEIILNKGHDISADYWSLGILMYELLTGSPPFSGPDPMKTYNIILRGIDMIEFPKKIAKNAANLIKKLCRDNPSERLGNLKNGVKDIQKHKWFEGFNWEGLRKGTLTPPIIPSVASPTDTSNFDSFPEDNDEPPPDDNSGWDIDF

[5] = molecular target: T3, cGMP-dependent protein kinase 1 (Homo sapiens); conditions: at 1 µM
[6] = molecular target: T4, cGMP-dependent protein kinase 2 (Homo sapiens) (UniProt Q13237); conditions: at 0.1 µM
T4 sequence (whole entry): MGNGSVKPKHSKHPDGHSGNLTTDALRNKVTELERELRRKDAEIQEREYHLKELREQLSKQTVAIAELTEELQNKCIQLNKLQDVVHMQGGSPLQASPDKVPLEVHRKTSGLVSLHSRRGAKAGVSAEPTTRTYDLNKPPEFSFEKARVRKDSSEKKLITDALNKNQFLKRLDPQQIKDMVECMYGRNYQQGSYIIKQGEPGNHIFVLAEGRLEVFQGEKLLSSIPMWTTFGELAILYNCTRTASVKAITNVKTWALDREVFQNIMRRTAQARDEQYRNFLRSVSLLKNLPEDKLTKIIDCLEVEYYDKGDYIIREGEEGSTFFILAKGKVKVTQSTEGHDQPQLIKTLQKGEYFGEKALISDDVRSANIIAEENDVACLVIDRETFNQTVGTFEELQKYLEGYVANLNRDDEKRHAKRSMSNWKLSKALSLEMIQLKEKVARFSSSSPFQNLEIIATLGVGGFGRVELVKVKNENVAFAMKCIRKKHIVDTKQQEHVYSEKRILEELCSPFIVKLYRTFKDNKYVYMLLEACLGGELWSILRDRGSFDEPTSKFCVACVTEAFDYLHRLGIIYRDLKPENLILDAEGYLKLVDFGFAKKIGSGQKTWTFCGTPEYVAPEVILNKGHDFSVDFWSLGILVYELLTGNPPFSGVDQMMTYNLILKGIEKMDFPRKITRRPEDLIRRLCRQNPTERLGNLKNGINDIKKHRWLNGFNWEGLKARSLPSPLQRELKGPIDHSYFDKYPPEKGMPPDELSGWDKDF

[7] = molecular target: T4, cGMP-dependent protein kinase 2 (Homo sapiens); conditions: at 1 µM
[8] = molecular target: T5, cAMP-dependent protein kinase catalytic subunit PRKX (Homo sapiens) (UniProt P51817); conditions: at 0.1 µM
T5 sequence (whole entry): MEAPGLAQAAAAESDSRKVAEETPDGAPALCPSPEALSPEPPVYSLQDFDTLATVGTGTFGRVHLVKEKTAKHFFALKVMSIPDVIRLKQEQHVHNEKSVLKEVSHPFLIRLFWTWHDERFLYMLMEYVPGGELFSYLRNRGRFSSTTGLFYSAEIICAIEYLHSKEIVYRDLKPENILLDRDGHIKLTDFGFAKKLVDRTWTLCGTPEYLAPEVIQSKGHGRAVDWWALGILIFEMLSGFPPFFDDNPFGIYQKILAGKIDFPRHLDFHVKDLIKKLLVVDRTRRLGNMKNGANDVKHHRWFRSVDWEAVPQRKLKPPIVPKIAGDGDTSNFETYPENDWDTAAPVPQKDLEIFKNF

[9] = molecular target: T5, cAMP-dependent protein kinase catalytic subunit PRKX (Homo sapiens); conditions: at 1 µM
[10] = molecular target: Rho-associated protein kinase 1 (Homo sapiens) (UniProt Q13464); conditions: at 0.1 µM
Chain of Rho-associated protein kinase 1 (Homo sapiens) (Q13464 2-1354 limits assumed): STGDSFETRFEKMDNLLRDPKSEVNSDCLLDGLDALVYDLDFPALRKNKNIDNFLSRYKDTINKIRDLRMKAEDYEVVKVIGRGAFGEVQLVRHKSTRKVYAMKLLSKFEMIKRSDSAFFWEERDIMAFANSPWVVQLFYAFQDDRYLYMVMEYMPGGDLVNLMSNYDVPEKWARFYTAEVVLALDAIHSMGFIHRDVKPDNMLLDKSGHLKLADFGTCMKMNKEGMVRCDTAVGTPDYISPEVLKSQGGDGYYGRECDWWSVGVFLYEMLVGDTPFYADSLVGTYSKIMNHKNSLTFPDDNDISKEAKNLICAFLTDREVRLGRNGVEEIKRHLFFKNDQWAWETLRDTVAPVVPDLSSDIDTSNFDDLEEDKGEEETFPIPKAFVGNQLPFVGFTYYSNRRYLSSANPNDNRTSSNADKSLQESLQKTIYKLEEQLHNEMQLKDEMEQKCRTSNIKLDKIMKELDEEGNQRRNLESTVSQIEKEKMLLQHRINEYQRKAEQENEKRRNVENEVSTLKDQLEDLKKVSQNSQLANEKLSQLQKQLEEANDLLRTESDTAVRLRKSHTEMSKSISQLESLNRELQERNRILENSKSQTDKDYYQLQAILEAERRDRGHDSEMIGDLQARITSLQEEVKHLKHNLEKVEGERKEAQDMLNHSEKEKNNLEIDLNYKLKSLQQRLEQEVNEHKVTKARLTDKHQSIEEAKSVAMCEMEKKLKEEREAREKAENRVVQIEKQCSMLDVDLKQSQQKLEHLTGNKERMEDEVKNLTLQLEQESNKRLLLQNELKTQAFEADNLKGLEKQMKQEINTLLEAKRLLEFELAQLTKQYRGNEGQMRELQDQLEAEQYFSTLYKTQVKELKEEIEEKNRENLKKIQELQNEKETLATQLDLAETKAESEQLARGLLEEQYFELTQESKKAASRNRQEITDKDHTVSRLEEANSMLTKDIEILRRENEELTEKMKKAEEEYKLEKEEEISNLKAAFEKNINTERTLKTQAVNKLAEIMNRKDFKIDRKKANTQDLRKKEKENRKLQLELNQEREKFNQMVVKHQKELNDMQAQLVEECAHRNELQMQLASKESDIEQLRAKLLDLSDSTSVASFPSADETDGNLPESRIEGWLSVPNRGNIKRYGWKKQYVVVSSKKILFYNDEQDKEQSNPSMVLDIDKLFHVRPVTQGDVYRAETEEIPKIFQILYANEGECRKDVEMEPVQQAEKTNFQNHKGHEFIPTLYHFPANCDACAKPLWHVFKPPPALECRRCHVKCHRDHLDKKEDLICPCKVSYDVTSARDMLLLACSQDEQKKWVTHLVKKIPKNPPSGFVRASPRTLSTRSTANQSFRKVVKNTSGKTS

[11] = molecular target: Rho-associated protein kinase 1 (Homo sapiens) (UniProt Q13464); conditions: at 1 µM
[12] = molecular target: Rho-associated protein kinase 2 (Homo sapiens) (UniProt O75116); conditions: at 0.1 µM
[13] = molecular target: Rho-associated protein kinase 2 (Homo sapiens) (UniProt O75116); conditions: at 1 µM
[14] = molecular target: Ribosomal protein S6 kinase alpha-1 (Homo sapiens) (UniProt Q15418); conditions: at 0.1 µM
Chain of Ribosomal protein S6 kinase alpha-1 (Homo sapiens) (Q15418 whole entry): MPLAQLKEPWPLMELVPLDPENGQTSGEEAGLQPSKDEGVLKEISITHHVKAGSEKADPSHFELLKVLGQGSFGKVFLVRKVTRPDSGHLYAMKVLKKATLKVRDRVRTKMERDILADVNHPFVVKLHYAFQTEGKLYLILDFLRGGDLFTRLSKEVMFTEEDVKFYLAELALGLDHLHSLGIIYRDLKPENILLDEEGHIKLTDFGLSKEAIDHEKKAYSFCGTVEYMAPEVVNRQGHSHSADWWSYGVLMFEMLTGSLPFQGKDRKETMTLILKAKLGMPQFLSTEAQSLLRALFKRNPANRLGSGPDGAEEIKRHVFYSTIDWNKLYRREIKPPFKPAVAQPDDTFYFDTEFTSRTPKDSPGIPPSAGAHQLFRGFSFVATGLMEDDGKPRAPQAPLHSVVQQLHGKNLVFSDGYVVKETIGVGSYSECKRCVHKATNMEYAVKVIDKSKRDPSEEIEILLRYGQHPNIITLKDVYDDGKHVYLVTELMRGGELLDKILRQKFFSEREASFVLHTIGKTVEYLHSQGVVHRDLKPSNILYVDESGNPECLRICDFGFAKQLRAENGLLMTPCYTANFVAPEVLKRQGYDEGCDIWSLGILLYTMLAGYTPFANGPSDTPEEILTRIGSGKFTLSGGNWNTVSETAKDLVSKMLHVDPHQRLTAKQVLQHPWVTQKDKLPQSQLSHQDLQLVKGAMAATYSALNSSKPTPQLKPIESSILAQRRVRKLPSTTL

[15] = molecular target: Ribosomal protein S6 kinase alpha-1 (Homo sapiens) (UniProt Q15418); conditions: at 1 µM
[16] = molecular target: Ribosomal protein S6 kinase alpha-3 (Homo sapiens) (UniProt P51812); conditions: at 0.1 µM
Chain of Ribosomal protein S6 kinase alpha-3 (Homo sapiens) (P51812 whole entry): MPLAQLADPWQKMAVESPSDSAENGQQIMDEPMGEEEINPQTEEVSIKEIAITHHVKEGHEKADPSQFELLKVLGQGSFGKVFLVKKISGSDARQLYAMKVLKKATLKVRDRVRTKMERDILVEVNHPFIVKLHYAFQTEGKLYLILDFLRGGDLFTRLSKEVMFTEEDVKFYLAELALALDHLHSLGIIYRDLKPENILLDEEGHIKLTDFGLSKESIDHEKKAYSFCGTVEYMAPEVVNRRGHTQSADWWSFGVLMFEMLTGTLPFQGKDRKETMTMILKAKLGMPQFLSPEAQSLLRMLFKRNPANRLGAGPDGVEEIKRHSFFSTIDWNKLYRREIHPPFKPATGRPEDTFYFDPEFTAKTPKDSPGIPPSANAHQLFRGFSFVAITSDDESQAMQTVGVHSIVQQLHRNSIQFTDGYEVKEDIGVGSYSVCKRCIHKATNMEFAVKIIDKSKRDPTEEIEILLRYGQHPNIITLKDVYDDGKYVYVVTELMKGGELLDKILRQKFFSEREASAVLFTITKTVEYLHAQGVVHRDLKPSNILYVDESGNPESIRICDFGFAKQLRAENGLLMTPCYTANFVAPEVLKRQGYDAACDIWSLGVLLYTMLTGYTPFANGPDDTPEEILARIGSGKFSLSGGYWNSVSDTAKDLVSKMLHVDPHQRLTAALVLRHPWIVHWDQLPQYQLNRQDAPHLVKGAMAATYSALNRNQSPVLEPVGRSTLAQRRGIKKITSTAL

[17] = molecular target: Ribosomal protein S6 kinase alpha-3 (Homo sapiens) (UniProt P51812); conditions: at 1 µM
[18] = molecular target: Ribosomal protein S6 kinase alpha-2 (Homo sapiens) (UniProt Q15349); conditions: at 0.1 µM
Chain of Ribosomal protein S6 kinase alpha-2 (Homo sapiens) (Q15349 whole entry): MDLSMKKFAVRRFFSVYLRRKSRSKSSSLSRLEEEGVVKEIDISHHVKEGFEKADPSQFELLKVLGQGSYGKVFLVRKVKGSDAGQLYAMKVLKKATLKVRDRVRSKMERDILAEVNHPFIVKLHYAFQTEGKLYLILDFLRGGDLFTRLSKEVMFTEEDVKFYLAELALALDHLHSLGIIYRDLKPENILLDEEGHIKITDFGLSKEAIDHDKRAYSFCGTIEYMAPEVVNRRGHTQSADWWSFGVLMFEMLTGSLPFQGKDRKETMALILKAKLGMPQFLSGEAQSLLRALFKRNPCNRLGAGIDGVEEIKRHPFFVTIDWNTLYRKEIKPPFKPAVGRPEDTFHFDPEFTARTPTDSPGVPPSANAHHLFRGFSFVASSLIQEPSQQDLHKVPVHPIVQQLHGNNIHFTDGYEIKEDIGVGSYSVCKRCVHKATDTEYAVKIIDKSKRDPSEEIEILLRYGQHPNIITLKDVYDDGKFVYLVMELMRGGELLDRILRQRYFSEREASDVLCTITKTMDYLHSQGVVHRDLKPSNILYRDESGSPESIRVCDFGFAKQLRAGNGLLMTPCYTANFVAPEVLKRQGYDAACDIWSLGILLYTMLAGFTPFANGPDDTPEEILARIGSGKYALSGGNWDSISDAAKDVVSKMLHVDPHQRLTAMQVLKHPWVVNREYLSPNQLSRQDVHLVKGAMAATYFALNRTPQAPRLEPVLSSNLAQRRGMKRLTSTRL

[19] = molecular target: Ribosomal protein S6 kinase alpha-2 (Homo sapiens) (UniProt Q15349); conditions: at 1 µM
[20] = molecular target: Ribosomal protein S6 kinase alpha-6 (Homo sapiens) (UniProt Q9UK32); conditions: at 0.1 µM;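 further: reported value is the mean inhibition of RSK4, from the GSK PKIS kinase inhibitor screen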
Chain of Ribosomal protein S6 kinase alpha-6 (Homo sapiens) (Q9UK32 whole entry): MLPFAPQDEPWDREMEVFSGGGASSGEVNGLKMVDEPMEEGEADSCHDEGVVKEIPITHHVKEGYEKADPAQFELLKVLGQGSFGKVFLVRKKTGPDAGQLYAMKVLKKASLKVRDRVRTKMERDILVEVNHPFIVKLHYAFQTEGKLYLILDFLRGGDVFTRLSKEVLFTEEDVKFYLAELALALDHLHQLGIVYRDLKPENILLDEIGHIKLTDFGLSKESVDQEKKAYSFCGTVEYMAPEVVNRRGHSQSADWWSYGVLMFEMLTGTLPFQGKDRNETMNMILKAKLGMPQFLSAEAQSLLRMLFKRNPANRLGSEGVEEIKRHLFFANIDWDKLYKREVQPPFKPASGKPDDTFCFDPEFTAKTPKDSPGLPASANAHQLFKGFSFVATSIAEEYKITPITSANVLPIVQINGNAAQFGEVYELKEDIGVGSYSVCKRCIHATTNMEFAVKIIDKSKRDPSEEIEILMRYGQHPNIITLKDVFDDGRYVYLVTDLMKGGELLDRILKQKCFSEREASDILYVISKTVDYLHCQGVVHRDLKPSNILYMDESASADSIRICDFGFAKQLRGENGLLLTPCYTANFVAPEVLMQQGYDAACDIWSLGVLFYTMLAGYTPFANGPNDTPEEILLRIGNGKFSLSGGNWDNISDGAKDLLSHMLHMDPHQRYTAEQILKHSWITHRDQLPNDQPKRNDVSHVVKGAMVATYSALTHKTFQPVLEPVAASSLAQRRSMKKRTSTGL

SMILES | inhibition [1] [%] | inhibition [2] [%] | inhibition [3] [%] | inhibition [4] [%] | inhibition [5] [%] | inhibition [6] [%] | inhibition [7] [%] | inhibition [8] [%] | inhibition [9] [%] | inhibition [10] [%] | inhibition [11] [%] | inhibition [12] [%] | inhibition [13] [%] | inhibition [14] [%] | inhibition [15] [%] | inhibition [16] [%] | inhibition [17] [%] | inhibition [18] [%] | inhibition [19] [%] | inhibition [20] [%]
COc1cccc(Nc2nccc(-c3cnn4ncccc34)n2)c1 | 37.4 | 4.36 | 41.4 | 5.54 | 37.6 | 1.94 | 14.5 | -0.56 | -0.01 | -0.95 | 6.3 | 2.21 | 15.4 | 0.64 | 4.33 | -0.39 | 2.48 | -0.61 | 2.4 | -1.37
NS(=O)(=O)c1ccc(N/N=C2\C(=O)Nc3ccc(C(=O)NCc4ccncc4)cc32)cc1 | 18.5 | 4.33 | 16.4 | 5 | 19.3 | 5.42 | 18.4 | 6.16 | 15.5 | 0.63 | 5.11 | 4.18 | 15.1 | 1.77 | 7.98 | 2.2 | 6.7 | 1.92 | 7.63 | 3.7
COc1ccc(-c2nn3ncccc3c2-c2ccnc(Nc3ccc(F)c(F)c3)n2)cc1 | 5.42 | 4.4 | 5.09 | 2.68 | 3.58 | 5.81 | 5.3 | 3.54 | 8.39 | 1.21 | 1.15 | 3.85 | 6.06 | 4.22 | 7.89 | 4.49 | 7.14 | 2.96 | 2.69 | 1.78
COC(=O)Nc1nc2cc(Oc3ccc(NC(=O)Nc4ccccc4)cc3)ccc2[nH]1 | 2.45 | 2.48 | 2.79 | 0.72 | 2.97 | 1.5 | 1.55 | 2.09 | 3.93 | 2.24 | 6.47 | 8.68 | 17.2 | 1.66 | 4.06 | 2.3 | 3.56 | 1.67 | 1.89 | 1.27
